Bioassay records: PubChem, National Center for Advancing Translational Sciences (NCATS)
The entries come from a sample that favours hits as a whole.
VDR inh: vitamin D3 receptor (human) inhibition. P11473. VDR-SRC2-3 peptide fluorescence polarization, 2 h. Potency, µM, inactives show max response, negative = inhibition, hits mostly inhibitors. 400,000 compounds, 0.93% hits. AID 504847; also: % is scaled to controls: 0 for no effect and ±100 for the full control effect
Target sequence (P11473 whole entry, looked up): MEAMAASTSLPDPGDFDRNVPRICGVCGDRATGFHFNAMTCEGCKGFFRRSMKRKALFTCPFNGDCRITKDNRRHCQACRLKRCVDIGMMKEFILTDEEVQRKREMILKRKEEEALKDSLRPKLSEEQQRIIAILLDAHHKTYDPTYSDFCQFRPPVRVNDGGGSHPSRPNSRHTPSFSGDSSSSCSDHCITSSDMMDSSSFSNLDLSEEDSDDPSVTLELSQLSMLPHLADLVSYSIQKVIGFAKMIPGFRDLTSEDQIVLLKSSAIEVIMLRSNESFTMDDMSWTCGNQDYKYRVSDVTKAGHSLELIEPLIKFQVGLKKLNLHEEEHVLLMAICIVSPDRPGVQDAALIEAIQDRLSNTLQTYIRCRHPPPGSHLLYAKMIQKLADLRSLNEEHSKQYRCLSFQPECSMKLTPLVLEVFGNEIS
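Reagent solutions, kept cold and dark, are dispensed first; compounds are then pinned in at 23 nl, plates briefly spun, and incubated 2 h at ambient temperature. Inhibition of VDR–SRC2-3 peptide binding is read by fluorescence polarization.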
Glioma ERSR ind: ER stress response induction in glioma | U87-MG GRP78 promoter luciferase reporter, 16 h | Potency, µM, for the others: at the highest dose activation, most hits filed as activators | 420,000 compounds, 0.02% hits | AID 602332; also: series mostly up to about 76 µM; % of control where 0% means no effect; nearly all actives have a fitted effect of over 35% in size
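Stably transfected U87-MG glioma cells carrying a GRP78-based luciferase sensor; 16 h compound incubation. Luminescence end-point read 10 min after Bright-Glo addition at room temperature.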
ALOX12 inh: blocks human arachidonate 12S-lipoxygenase | P18054 | purified 12hLO, xylenol orange hydroperoxide absorbance | Potency, µM (doses to about 108 µM), inactives show at the top dose activity change, negative = inhibition, hits mostly inhibitors | 580,000 compounds, 1.1% hits; also: % is scaled to controls: 0 for no effect and ±100 for the full control effect
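Purified human 12hLO at 150 nM in 25 mM Hepes, 0.01% Triton X-100, pH 7.0, preincubated 15 min at room temperature with compound. Reaction started with 40 uM arachidonic acid, 30 min at room temperature. Hydroperoxide measured by Fe-xylenol orange, 573/405 nm absorbance ratio.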
Sfp PPTase inh: blocks B. subtilis Sfp PPTase activity | 310,000 compounds, 3.5% hits | AID 1490 | Biochemical Sfp PPTase activity, qHTS | Q9F4F7 | Potency, µM, without a hit: largest response in the series, negative = inhibition, actives largely listed as inhibitors;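 also: the enzyme is Sfp with the accession as filed and its product quenches rhodamine fluorescence; 0% = enzyme reaction without inhibitor and -100% = no enzyme wells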
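Fluorescence-quenching assay with 15 nM Sfp, 5 uM rhodamine-CoA and 12.5 uM BHQ-2-labelled ybbR peptide in pH 7.6 Hepes/MgCl2 buffer. Enzyme was pre-incubated with compound for 15 min at room temperature. Rate was taken from the 30-min fluorescence change (525/598 nm).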
G9a block: G9a (human) methyltransferase inhibition; Potency, µM (titrated, usually from 102 µM), without a hit: top-dose activity, negative = inhibition, hits mostly inhibitors; 350,000 compounds, 8.8% hits; G9a H3K9 monomethylation, AlphaScreen, 2 h; also: % is scaled to controls: 0 for no effect and ±100 for the full control effect; nearly all actives have a fitted effect of over 75% in size
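AlphaScreen read-out: biotin-H3K9 peptide (500 nM) methylation by 20 nM enzyme with 20 uM SAM, 2 h at room temperature after 15 min compound preincubation; anti-monomethyl H3K9 antibody plus donor/acceptor beads, 10 min dark.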
Numbers without * were called inactive; ? = inconclusive; / = no result given; ! = a repeat was not active; [ ] = dose if it differs, or a comment. Calls follow the shape of the dose curve; as a rule, active = well fitted curve in the direction sought with a large enough effect; inconclusive = small, poorly fitted or top-dose-only effect, or another doubt; inactive = no such curve, though single readings can be large; an effect the other way counts as inactive or inconclusive. Potency is read from the fitted curve at half-maximal effect.

SMILES	VDR inh	Glioma ERSR ind	ALOX12 inh	Sfp PPTase inh	G9a block
N#Cc1ccccc1NCc1ccccn1	/	/	11%	/	/
O=C(NC(=S)N1CCN(c2c(Cl)cccc2[N+](=O)[O-])CC1)c1cccs1	-21%	1%	-14%	-5%	-48%[59 µM]
COc1cc(C(=O)Nc2ccc(S(=O)(=O)Nc3cnc4ccccc4n3)cc2)cc(OC)c1OC	0%	32µM*	0%	43%	?
CCS(=O)(=O)N1CCC(C(=O)Nc2ccc(Oc3ccccc3OC)cc2)CC1	/	/	21%	/	/
C[n+]1cccc(CNC(=O)/C=N/O)c1	-6%	-4%	444%	-2%	40µM*
Cc1cc(C)cc(NC(=S)NNC(=O)C(N)=O)c1	/	/	-28%	/	/
COC(=O)c1ccc2c(c1)NC(=O)c1ccccc1S2	9%	-5%	-13%	1%	?
COc1ccccc1-c1ccc2ncnc(N(C)Cc3ccco3)c2c1	45µM*	-3%	?	?	-41%[0.501 µM]
COc1ccc2nc(C)cc(N/N=C/c3ccccc3)c2c1	-14%	17%	/	/	-11%[12.7 µM]
Cc1ccc(CNC(=O)CSc2nc3ccccc3[nH]2)cc1	-25%	3%	0%	-10%	25µM*
O=C1CC(c2noc(C3CCC3)n2)CN1C1CCCCC1 (configuration not stated)	/	/	63%	/	/
CCCN(CC(=O)Nc1ccccc1C)C(=O)c1ccc(C)c(S(=O)(=O)N2CCCCC2)c1	26%	-3%	-16%	/	5%
O=c1cc(-c2ccccc2O)oc2cc(O)ccc12	7%	-3%	/	-4%	/
CCCOc1cccc(CN2CCCCC2c2cccnc2)c1 (configuration not stated)	-6%	-2%	-22%	26%	45µM*
N=C1/C(=C/c2ccco2)C(=O)N=C2SC(CC(=O)N3CCCC3)=NN12	-14%	-4%	-4%	5%	40µM*
CC1CCN(c2c(S(=O)(=O)c3ccccc3)cnc3cc4c(cc23)OCCO4)CC1	/	/	-25%	/	/
S=c1[nH]nc(-c2ccccn2)n1/N=C/c1ccc(Br)s1	-6%	-1%	?	12%	1.3µM*
N#CC1=C(N)NC(SCC(=O)Nc2ccccc2)=C(C#N)C12CCCCC2	-27%	-2%	-18%[57.4 µM]	14%	?
Cc1cc2cc(CNC(=O)Nc3ccccc3)ccc2n1C	13%	5%	10%	11%	32µM*
O=C1C=CC(=O)c2c(O)c(Cl)c(Cl)c(O)c21	4.5µM*	-4%	/	11µM*	/
Cc1nn(CC(=O)NCc2cccc(Br)c2)c(=O)c2cccn12	/	/	-1%	/	/
O=C(NC(=S)Nc1ccccn1)c1ccco1	4%	1%	?	56µM*	-7%
O=C(CSc1nnc(Nc2ccccc2)s1)c1ccc(Br)s1	/	/	-68%	/	/
Cc1cc(C)cc(NC(=O)Cn2c(N3CCOCC3)nc(C)cc2=O)c1	/	/	-6%	/	/
Cc1cc(OC(=O)c2ccc(S(=O)(=O)N3CCOCC3)cc2)c([N+](=O)[O-])c(=O)[nH]1	-23%	-3%	-16%	17%	56µM*
SMILES	VDR inh	Glioma ERSR ind	ALOX12 inh	Sfp PPTase inh	G9a block
N#CC(c1ccccn1)(c1ncc(C(F)(F)F)cc1Cl)N1CCOCC1 (configuration not stated)	-21%	-3%	-3%	7%	1%[0.0925 µM]
Nc1nccnc1C(=O)NCc1ccco1	/	/	-7%	/	/
N#Cc1ccc(NCC(=O)Nc2ccccc2)cc1	/	/	-7%	/	/
Nc1ccc2cc3ccc(N)cc3nc2c1	?	?	?	-24%	28µM*
CCCC(=O)Nc1nnc(SCC(=O)N2CCCCC2)s1	-8%	-2%	?	-11%	18µM*
Cc1cccc(C(=O)NC(=S)NNC(=O)c2cccs2)c1	?	14%	?	1%	7.1µM*
Cc1ccc(CNS(=O)(=O)c2ccc(C(F)(F)F)cc2)n1C	-24%	-6%	?	14%	45µM*
CC(C)(C)c1ccc(C(=O)NC(Cc2c[nH]c3ccccc23)C(=O)O)cc1 (configuration not stated)	/	/	-2%	/	/
O=C(NCCCN1CCOCC1)c1ccc2c(c1)N(Cc1cccc(Cl)c1)C(=O)c1ccccc1S2	13%	-4%	?	/	-8%[59 µM]
Cc1ccc(-c2[nH]ncc2CNC(C)c2cccs2)cc1 (configuration not stated)	/	/	-57%	/	/
CCc1c(C)nc2n(c1=O)CN(CCCN(C)C)CN2c1ccccc1OC	/	/	-10%	/	/
